This is an account of results in PubChem BioAssay (NCI).

Where “and” joins values, the source holds several entries; their conditions need not be identical. Equal entries are not always repeated. Compounds without any hit were thinned out: in the full panel of roughly 83,000, 20% have a hit.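 Testing used 96-well plates and a 48-hour single-concentration exposure. Example: -40 means 40% of the starting cells died.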 Values without a mark were called inactive. Calls of active or inactive are those of the source. How the source made its calls: active means growth percent below 10; inactive means the rest.

The subject of the experiment is MDA-MB-468 breast. As to the kind of experiment: NCI-60 one-dose screen, 48 h (100 = growth as untreated, 0 = no growth, -100 = all killed). As to conditions: 10 µM unless noted.
Take `NCCNc1nc(-c2ccccc2)nc2nc(-c3ccccc3)oc12`: the growth was 18.9%.

For the compound `Nc1c2ccccc2nc2ccccc12` (tested in a mixture with another compound), the growth was -18.6% (active).

`O=C(NCc1ccc(Cn2c(=O)sn(-c3ccc(Cl)cc3)c2=O)cc1)OCc1ccc2c(Cl)cc(Cl)c(O)c2n1`: the growth was 45.4%.

In the case of `O=C(Nc1ccc(I)cc1)c1cc([N+](=O)[O-])ccc1O`, the growth was 9.76% (active).

With `COc1cc(-c2nc3c(ncc4ccc(=O)n(-c5ccccc5)c43)s2)cc(OC)c1OC`, the growth is 47.3%.

`Oc1ccc(CSc2nnc(-c3ccccc3)o2)c2cccnc12`: the growth was 22.9%.

`CCCCOc1nc2c(C)cccc2cc1C1CNC(=O)c2ccccc2N1` (stereo not given): the growth is 51.6%.

In the case of `COC(=O)c1sccc1-c1cc(O)c(C(=O)Nc2ccccc2)s1`, the growth is 85.4%.

Regarding `O=S(=O)(Nc1ccc(Cl)c(C(F)(F)F)c1)c1ccc(-c2cnc(C3CC3)o2)cc1`, the growth was -7.54% (active).

With `Cc1cc[n+](CCCCCCCCCC[n+]2ccc(C)cc2)cc1`, the growth was 6.78% (active).

Consider `C=C1C(=O)O[C@H]2[C@H]1CC/C(CNC(=O)c1cccc3ccccc13)=C\CC[C@@]1(C)O[C@@H]21`, for which the growth is 33.8%.

On to `CC[C@H](C)[C@@H]1NC(=O)[C@H](Cc2ccc(O)cc2)N(C)C(=O)[C@H](Cc2ccccc2)NC(=O)CN(C)C(=O)[C@@H]2CCCN2C(=O)[C@@H](Cc2ccccc2)N(C)C(=O)[C@H](CC(C)C)NC1=O`, for which the growth is -13.3% (active).

With `COc1ccc2c3c([nH]c2c1)C(=O)c1nc(C)ccc1C3=O`, the growth is 14.8%.

In the case of `Cc1cn(-c2cc(C(=O)Nc3cccc(C#Cc4cccc5[nH]nc(N)c45)c3)cc(C(F)(F)F)c2)cn1`, the growth is 69.6%.

On to `O=C(Nc1ccc(Cl)c(Cl)c1)Nc1c(Oc2ccc(Cl)c(Cl)c2)ccc(Cl)c1S(=O)(=O)O`, for which the growth is -5.92% (active).

Regarding `CCCCCn1ncc(-c2c(O)c(O)cc3c(O)c(-c4c(C)cc5c(-c6cnn(CCCCC)n6)c(O)c(O)cc5c4O)c(C)cc23)n1`, the growth was -2.7% (active).

Regarding `C=CN(C)S(C)(=O)=O`, the growth was -3.6% (active).

Take `CCN(CC)Cc1cc(Nc2c3ccc(Cl)cc3nc3ccc(OC)cc23)ccc1O`: the growth was 60.5%.

On to `Cc1ccccc1-n1nnc(C(=O)Nc2nc(-c3ccccc3)c(-c3ccccc3)s2)c1C`, for which the growth is 61.9% [50 µM].

Turning to `CN1CC[C@@H]2[C@@]3(C)CC[C@H](O)C(C)(C)[C@@H]3CC[C@@]2(C)[C@]2(C)CC[C@@]3(CO)CCC(C)(C)C[C@@H]3C12` (stereo not given in full), the growth is 62%.

Consider `O=C(Nc1ccc2c(c1)C(=O)c1ccccc1-2)c1ccccc1`, for which the growth is 85.6%.

Consider `COC1=CC(c2ccc[nH]2)=N/C1=C\c1[nH]c(C)c(CC(=O)OCc2ccccc2)c1C`, for which the growth was -24.6% (active).

`O=C(Nc1ccc(C23CC4CC(CC(c5ccccc5)(C4)C2)C3)cc1)c1cccs1`: the growth is 38.6%.

Consider `O=C(Cn1c(=O)ccn(CCCCCCCCOc2ccc(Br)cc2)c1=O)Nc1ccc(Oc2ccc(Cl)cc2)cc1`, for which the growth is 34.2%.

With `Cc1ccc(NC(=S)N2CCOCC2)cc1C`, the growth is 83.5%.

Turning to `COc1cccc(NC(=O)Nc2ccc(Oc3ncnc4[nH]c(C)c(C)c34)cc2)c1`, the growth is 125%.

On to `Fc1ccc2nc3c(cc2c1)CSc1nnc(-c2ccc[nH]c2=S)n1N3`, for which the growth is 105%.

As to `Cc1nc(Cl)cc(N(c2cc(Cl)nc(C)n2)c2ncc(C(=O)Nc3c(C)cccc3Cl)s2)n1`, the growth was 42.1%.

With `O=C(O)/C=C/c1cn(-c2ccccc2)nc1-c1ccc(F)cc1`, the growth was 104%.

As for `CCN(CCNc1ccc(C)c2sc3cc(Cl)ccc3c(=O)c12)CC(C)(C)O`, the growth is -19.3% (active).

Consider `NC(=S)N/N=C(\c1ccc(Br)cc1)C1CC1`, for which the growth is 20% and 19%.

As for `O=C(NCCCNc1cc(-c2cn(-c3ccccc3)nc2-c2cccc(O)c2)ccn1)Nc1ccc(F)cc1`, the growth was -19.4% (active).

For `CCCC(OC(C)=O)c1ccc2c(c1)OCO2` (stereo not given), the growth is 103%.

As for `COc1cccc(-c2nc3sccn3c2-c2cccc(S(C)(=O)=O)c2)c1`, the growth was 89.1%.

For the compound `Cc1c(C(=O)Nc2nc(-c3ccccc3)cs2)nnn1-c1cccc2ccccc12`, the growth was 12.3% [50 µM].

For `COc1cc(Nc2ccnc(N3CCN(c4ccnc5cc(Cl)ccc45)CC3)n2)cc(OC)c1`, the growth was -0.859% (active).

For `OC(c1cc(-c2ccc(Cl)cc2)nc2c(Cl)cccc12)C1CCCCN1` (stereo not given), the growth was -86.7% (active).

As to `CC1(COc2ccc3ncc(C#Cc4cncc(C(=O)Nc5cc(C(C)(C)C)on5)c4)n3n2)COC1`, the growth is 85%.

As for `CC(C)(C)n1cc(-c2ccnc(NCCNS(=O)(=O)c3ccc(Br)cc3)c2)c(-c2cccc(O)c2)n1`, the growth is 2.11% (active).

On to `COc1cc2c(cc1OC)C(C(CCCCCC(CCC(C)C)C1NCCc3cc(OC)c(OC)cc31)CCC(C)C)NCC2` (stereo not given), for which the growth was -87.1% (active).
